Screening data deposited in PubChem by Broad Institute.
esBAF inh: blocks esBAF chromatin remodeling in mouse ES cells. Bmi1-luciferase knock-in reporter, 24 h; 100% = twice the neutral-well signal. reporter increase, % at 12.5 µM. 350,000 compounds, 2% hits; in the data active means activation above about 40%; inconclusive means no clear call, values can overlap the other calls;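 further: 0% = median of the plate's neutral control wells and 100% = double that signal; a rise in the Bmi1 reporter signal indicates esBAF inhibition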
MITF TRPM1 HTS: MITF TRPM1 promoter activation in melanoma cells | 300,000 compounds, 0.75% hits | activation, % at 12.5 µM | SK-MEL-5 TRPM1-promoter luciferase, 24 h; % of positive control, neutral wells = 0;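 active means mean activation of at least 80% with every replicate also reaching 80%; inconclusive means mean reaches 80% but some replicate falls short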;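 further: 0% = neutral control wells and 100% = parthenolide positive control wells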
HSF1 inhib: HSF1 inhibition; NIH3T3-HGL HSE-luciferase, MG132-induced, luminescence 8 h; hits give low values; 300,000 compounds, 0.77% hits; activity change, negative = inhibition, % at 7.5 µM (by protocol);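 active means more than half of replicate wells show activity change below -50%, luminescence cut by over half; inconclusive means some wells, but at most half, below -50%; inactive means no replicate well below -50%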;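 further: luciferase reports HSF-1 transcriptional activity via heat shock element; 0% = median of DMSO wells and -100% = zero luminescence signal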
Wnt act: activators of Wnt/beta-catenin signaling. Wnt/beta-catenin reporter cell assay, activator, plate reader. activation, % at 9.35 µM. 300,000 compounds, 1.2% hits; in the data active means activation above about 30%, passing the limit was not always enough; inconclusive means no clear call, values can overlap the other calls;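 further: 0% = neutral control wells and 100% = positive control wells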
HSF-1 act: increases HSF-1 driven luciferase reporter signal; NIH3T3-HGL HSF-1 luciferase reporter, MG132, 8 h; 100% = twice DMSO control signal; AID 504408; activation, % at 9 µM; 300,000 compounds, 1.7% hits;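 active means mean replicate activation of at least 50% with a set share of replicates each reaching 50%; inconclusive means only one of those two conditions met; inactive means mean below 50% and too few replicates reaching it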;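 further: 0% = median of the neutral control wells and 100% = twice that signal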
Numbers without * were called inactive; ? = inconclusive; . = not tested or not shown. An excerpt weighted towards active compounds, which were near 3.8% of everything screened.

SMILES | esBAF inh | MITF TRPM1 HTS | HSF1 inhib | Wnt act | HSF-1 act
Cc1onc(-c2ccc(Cl)cc2Cl)c1C(=O)/C=C/N(C)C | . | 6 | 2 | -1 | 25
Cc1ccc(-n2[nH]c(C)c(/C=C3/C=Nc4ccccc43)c2=O)cc1C | 54* | 8 | -4 | -2 | 12
CO[C@H](CN(C)C(=O)c1cnccn1)[C@H](C)CN([C@H](C)CO)S(=O)(=O)c1ccc(Cl)cc1 | -2 | . | . | . | .
Cc1nc(NC(=O)C2CC2)sc1C(=O)Nc1ccccc1Cl | 53* | . | 25 | 1 | 39
CC(=O)Nc1cccc(OCCCNC(=O)c2ccc(F)cc2)c1 | 5 | 14 | 3 | 14 | 9
CC(/C=C1\SC(=S)N(CCC(=O)Nc2ccccc2O)C1=O)=C\c1ccccc1 | -1 | -28 | -69* | -3 | -69
c1cc(-c2cccs2)nc(-c2cccs2)c1 | . | 38 | 11 | -6 | 21
O=C(COc1ccccc1Cl)Nc1ccccc1C(=O)N1CCCCC1 | 61* | 43 | 26 | -1 | 14
O=C(COc1ccccc1[N+](=O)[O-])N1CCCc2ccccc21 | 10 | -5 | 11 | 4 | 16
CO[C@H]1CN(C)C(=O)c2cc(NC(=O)c3ccno3)ccc2OC[C@H](C)N(S(C)(=O)=O)C[C@@H]1C | -4 | . | . | . | .
CC(C)(C)c1ccc(C(=O)NCCCNC(=O)c2cccnc2)cc1 | 47* | 12 | 10 | -4 | 5
CCOc1ccc(-c2nc(CSCC(=O)NCC3CCCO3)c(C)o2)cc1 (configuration not stated) | -79 | -9 | -57* | 0 | -56
CC(=O)CSc1nc2c(c(=O)[nH]c(=O)n2C)n1Cc1cccc(Br)c1 | -11 | -12 | 30 | 0 | 58*
COc1cc(-c2ccccc2)nc(N)n1 | . | 47 | 17 | 14 | 19
Cc1ccccc1-c1noc(-c2ccc(Cl)cc2)n1 | ? | 37 | 9 | ? | 32
O=C1CC(N(O)C2CC(=O)N(Cc3ccccc3)C2=O)C(=O)N1Cc1ccccc1 (configuration not stated) | 4 | -8 | 16 | -4 | 57*
Cc1ccc2nc(-c3sc4nc(C)cc(C)c4c3N)[nH]c2c1 | -42 | 1 | -61* | . | -66
O=[N+]([O-])c1cccc(-c2nc(-c3ccccc3)no2)c1 | 73* | 22 | 30 | . | 56*
C[C@@H]1CN([C@H](C)CO)C(=O)c2cc(NC(=O)C3CCCCC3)ccc2O[C@@H](C)CCCCO[C@H]1CN(C)S(=O)(=O)c1ccc(Cl)cc1 | -3 | . | . | . | .
O=C(C[C@@H]1C=C[C@H](NS(=O)(=O)c2ccccc2)[C@@H](CO)O1)N1CCc2ccccc2C1 | 2 | . | . | . | .
O=c1[nH]c2ccccc2cc1-c1nnn(-c2ccc(Cl)c(Cl)c2)n1 | 1 | -2 | -3 | 3 | 10
CCOc1cccc(/C=N/NC(=S)Nc2ccccc2[N+](=O)[O-])c1O | . | -56 | -79* | -2 | -82
O=C(N=C1SCC(=O)N1c1ccccc1Cl)c1ccco1 | 23 | 67 | 25 | 1 | 12
Cc1cc(C)c2nc(N3CCN(C(=O)c4cccs4)CC3)sc2c1 | . | 2 | 0 | 2 | 4
Cc1ccc(S(=O)(=O)N[C@@H]2C=C[C@@H](CC(=O)N3CCN(c4ccccc4)CC3)O[C@@H]2CO)cc1 | -4 | . | . | . | .
SMILES | esBAF inh | MITF TRPM1 HTS | HSF1 inhib | Wnt act | HSF-1 act
CC(C)C#Cc1ccc2c(c1)O[C@H](CN(C)Cc1cncnc1)[C@H](C)CN([C@@H](C)CO)S2(=O)=O | -3 | . | . | . | .
COc1ccc2c(c1)-c1c(sn(-c3ccccc3)c1=S)C(C)(C)N2 | . | -13 | 18 | . | 55*
N#C/C(=C/c1ccc(N2CCCCC2)o1)c1cccc(F)c1 | 74* | 46 | 128 | 3 | 172*
Nc1nonc1-n1nnc(C(=O)N/N=C/c2cccnc2)c1CSC1=NCCS1 | . | . | 50 | -3 | 96*
O=C(CCN1C(=O)/C(=C/C=C/c2ccccc2)SC1=S)Nc1ccccn1 | . | -23 | 45 | 2 | 48
CCOc1ccc(C(=O)N2CCCC2)cc1OC | 0 | -11 | -1 | 34* | -1
O=C(C[C@H]1CC[C@H]2[C@@H](COC[C@@H](O)CN2C(=O)Nc2ccc(F)cc2)O1)NC1Cc2ccccc2C1 | 7 | . | . | . | .
CC(C)(C)[S@@](=O)N1Cc2cc(C(=O)NCc3ccncc3)nc(-c3cccc(-c4cccc(C#N)c4)c3)c2[C@H]1CCO | -1 | . | . | . | .
Cc1cccc(OCC(=O)O/N=C(\N)c2ccccn2)c1C | 72* | ? | 21 | 20 | 13
O=C(O)c1cc(N/N=C/c2cccc3ccccc23)ccc1Cl | 80* | 100* | -11 | 27 | 3
COCCN(Cc1cn[nH]c1-c1ccc2cc(OC)ccc2c1)C(C)C | 13 | . | 38 | 2 | 56*
COc1cccc(/C=C2\SC(N3CCCC(C)C3)=NC2=O)c1OC (configuration not stated) | 73* | 65 | 33 | 3 | 49
COc1ccccc1NC(=O)N[C@@H]1CC[C@H](CCNS(=O)(=O)c2ccccc2)O[C@@H]1CO | 7 | . | . | . | .
COc1ccccc1-c1cn(CC[C@H]2CC[C@H](NC(=O)C3CCC3)[C@H](CO)O2)nn1 | 12 | . | . | . | .
Cc1ccccc1NCc1nc2ccccc2n1C | ? | . | 37 | 14 | ?
COc1ccc(-c2cc(C(=O)N3CCN(c4ccc(F)cc4)CC3)no2)cc1OC | -4 | -6 | 6 | -1 | 28
Cc1ccc(N=CC2=C(O)CC(c3ccco3)CC2=O)cc1 (configuration not stated) | 3 | 24 | 63 | . | 72*
O=C(O/N=C(\c1ccccc1)c1ccccn1)c1ccc(Cl)c(Cl)c1 | . | -6 | 15 | -2 | 62*
O=C(Nc1cc(F)ccc1F)N[C@@H]1CC[C@H](CCn2cc(C3CC3)nn2)O[C@@H]1CO | 7 | . | . | . | .
Cc1nc(Nc2ccccc2)sc1C(=O)c1ccccc1 | . | . | 6 | 42* | 35
CCc1ccccc1N(CC(=O)N1CCCCCC1)S(C)(=O)=O | 7 | . | 1 | -1 | -2
C/C=C/c1ccc2c(c1)O[C@@H](CN(C)C(=O)CN(C)C)[C@H](C)CN([C@@H](C)CO)S2(=O)=O | -2 | . | . | . | .
COc1ccccc1C#Cc1cnc2c(c1)C(=O)N([C@@H](C)CO)C[C@@H](C)[C@H](CN(C)C(C)=O)O2 | 3 | . | . | . | .
COc1ccc2cc(C[C@@H]3CC[C@@H](CO)O3)ccc2c1 | 67* | 118* | . | 21 | .
CCCC#Cc1cnc2c(c1)C(=O)N([C@@H](C)CO)C[C@H](C)[C@@H](CN(C)C(=O)Nc1ccccc1OC)O2 | 1 | . | . | . | .
O=C(N/N=C/C=C/c1ccco1)c1cnccn1 | . | . | 2 | 4 | 9
CC(=O)c1cccc(OCC(=O)Nc2cc(Cl)ccc2-n2cncn2)c1 | . | 84* | 11 | 0 | 16
